High-throughput results deposited in PubChem by The Scripps Research Institute Molecular Screening Center.
The list is not random: actives were taken first. Their share in the collection is about 3.1%.
PAFAH2 inh: inhibitors of human PAFAH2 | Q99487 | recombinant PAFAH2, FP-rhodamine activity probe, fluorescence polarization | inhibition, % at 3.39 µM | 0.99% of 340,000 active;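 active means inhibition above the mean over all tested compounds plus 3 SD, cut at about 30% in these data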;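 further: inhibitors block probe labeling of enzyme so polarization drops; 0% = enzyme with DMSO and 100% = wells lacking PAFAH2 protein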
eLon inh: inhibitors of E. coli Lon protease; purified E. coli Lon protease, fluorescence polarization; inhibition, % at 7.94 µM; 0.42% of 360,000 active; in the data active means inhibition above about 13%, passing the limit was not always enough;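 further: 0% = enzyme with probe and DMSO and 100% = no enzyme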
Target sequence (P0A9M0 whole entry, looked up): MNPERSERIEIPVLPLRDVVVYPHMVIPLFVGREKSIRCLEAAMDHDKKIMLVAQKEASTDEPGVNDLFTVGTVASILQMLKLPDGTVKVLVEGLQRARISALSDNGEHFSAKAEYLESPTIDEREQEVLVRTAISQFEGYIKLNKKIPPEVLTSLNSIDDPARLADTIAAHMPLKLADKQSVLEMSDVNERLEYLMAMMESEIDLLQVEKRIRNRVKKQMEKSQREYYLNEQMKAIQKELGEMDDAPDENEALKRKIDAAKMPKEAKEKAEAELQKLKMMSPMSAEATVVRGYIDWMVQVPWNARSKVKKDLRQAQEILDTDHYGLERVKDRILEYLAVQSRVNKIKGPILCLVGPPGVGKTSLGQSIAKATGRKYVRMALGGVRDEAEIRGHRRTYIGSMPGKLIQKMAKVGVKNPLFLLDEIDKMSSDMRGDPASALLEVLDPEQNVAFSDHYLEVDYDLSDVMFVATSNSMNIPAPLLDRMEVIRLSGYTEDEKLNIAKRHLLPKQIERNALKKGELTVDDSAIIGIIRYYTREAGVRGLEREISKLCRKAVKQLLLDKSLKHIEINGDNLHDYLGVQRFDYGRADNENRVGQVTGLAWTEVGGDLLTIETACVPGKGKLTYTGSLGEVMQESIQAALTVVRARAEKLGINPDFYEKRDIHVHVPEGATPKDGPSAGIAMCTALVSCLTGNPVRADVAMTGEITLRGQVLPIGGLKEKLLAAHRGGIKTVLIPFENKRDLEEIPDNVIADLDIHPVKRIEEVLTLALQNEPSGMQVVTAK
PAFAH1B3 inh: blocks human PAF acetylhydrolase 1B catalytic subunit 3; recombinant PAFAH1B3, FP-rhodamine probe, fluorescence polarization; Q15102; inhibition, % at 3.39 µM; 0.28% of 340,000 active;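 active means inhibition above the screen-wide average of all tested compounds plus 3 SD, cut at about 25% in these data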;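 further: 0% = enzyme with DMSO only and 100% = wells lacking PAFAH1B3 protein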
PAFAH1B2 FP inh: PAFAH1B2 (human) inhibition; P68402; recombinant PAFAH1B2, FP-rhodamine activity probe, fluorescence polarization; inhibition, % at 3.39 µM; 1.2% of 340,000 active;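 active means inhibition above the mean of all tested compounds plus 3 SD, cut at about 24% in these data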;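 further: 0% = enzyme with DMSO and 100% = wells lacking PAFAH1B2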
Rin1 Abl inh: blocks binding of human Rin1 to Abl; TR-FRET Rin1/Abl binding, biochemical; inhibition, % at 7.35 µM; 0.4% of 360,000 active; AID 588664; in the data active means inhibition above about 5%, passing the limit was not always enough
pPAFAH FP inh: pPAFAH (human) enzyme inhibition | Q13093 | recombinant pPAFAH, FP-rhodamine probe fluorescence polarization | inhibition, % at 3.39 µM | 1.5% of 330,000 active;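 active means inhibition above the mean inhibition across the screen plus 3 SD, cut at about 25% in these data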;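 further: inhibitors block binding of the rhodamine activity-based probe so polarization drops; 0% = enzyme with DMSO and 100% = wells lacking pPAFAH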
PAFAH2 FP conf: confirmation of human PAFAH2 inhibitors; shares compounds with PAFAH2 inh; recombinant PAFAH2, FP-rhodamine activity probe, fluorescence polarization; inhibition, % at 3.39 µM; 65% of 2,300 active; AID 493030;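 active means mean inhibition over three repeats above a set limit taken from the earlier primary screen, cut at about 30% in these data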;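 further: inhibitor blocks binding of rhodamine activity probe so polarization falls; 0% = enzyme with DMSO and 100% = wells lacking PAFAH2 protein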
Active calls of the source: *.

Screening COc1ccc(-n2c(=S)[nH]c3cc(C(=O)NCCCN4CCOCC4)ccc3c2=O)cc1OC returned PAFAH2 inh 6, eLon inh -9, PAFAH1B3 inh -3, PAFAH1B2 FP inh 0, Rin1 Abl inh -1 and pPAFAH FP inh 2.
`Cc1cccc(NC(=O)COC(=O)c2ccccc2SCC(=O)N2CCCC2)c1` gave PAFAH2 inh 88*, eLon inh -3, PAFAH1B3 inh -2, PAFAH1B2 FP inh 1, Rin1 Abl inh 0, pPAFAH FP inh 5 and PAFAH2 FP conf 74*.
For Cc1ccc(C(=O)OCC(=O)NC(C)c2ccccc2)cc1C (configuration not stated) the results were PAFAH2 inh 75*, eLon inh 6, PAFAH1B3 inh 4, PAFAH1B2 FP inh -3, Rin1 Abl inh -1, pPAFAH FP inh 17 and PAFAH2 FP conf 63*.
O=C(Oc1nsnc1N1CCOCC1)N1CCCC1 was read as PAFAH2 inh 3, eLon inh 3, PAFAH1B3 inh 11, PAFAH1B2 FP inh 8, Rin1 Abl inh 0 and pPAFAH FP inh 6.
`Cc1ccc(S(=O)(=O)Nc2ccc3c(c2)CC(=O)N([C@H](C)CO)C[C@@H](C)[C@H](CN(C)S(=O)(=O)c2ccccc2)O3)cc1` gave PAFAH2 inh -4, eLon inh -12, PAFAH1B3 inh -14, PAFAH1B2 FP inh 13, Rin1 Abl inh 4 and pPAFAH FP inh 12.
`COCCNC(=O)C1(C)CCCN(C(=O)c2ccccc2F)C1` (configuration not stated) gave eLon inh 8 and Rin1 Abl inh 0.
COC(=O)c1cnc(N2CCCN(S(=O)(=O)c3ccc(C(F)(F)F)cc3)CC2)nc1C(F)(F)F was read as PAFAH2 inh 2, eLon inh 0, PAFAH1B3 inh 13, PAFAH1B2 FP inh 3, Rin1 Abl inh 0 and pPAFAH FP inh 1.
For CCOC1=C2CN(S(=O)(=O)c3ccc(C)cc3)[C@H](c3cccc(Cl)c3)C[C@@H]2N(S(=O)(=O)c2ccccc2[N+](=O)[O-])[C@H](c2ccccc2)C1 the results were eLon inh 1 and Rin1 Abl inh 3.
`COc1ccc(-n2c(C)cc(C(=O)Cn3nnc4ccccc4c3=O)c2C)cc1` gave PAFAH2 inh 73*, eLon inh 1, PAFAH1B3 inh 10, PAFAH1B2 FP inh -5, Rin1 Abl inh 3, pPAFAH FP inh -1 and PAFAH2 FP conf -2.
`C=CC[n+]1c(-c2ccc(Cl)cc2Cl)csc1Nc1c(C)n(C)n(-c2ccccc2)c1=O` gave PAFAH2 inh 1, eLon inh 2, PAFAH1B3 inh 4, PAFAH1B2 FP inh 17, Rin1 Abl inh 2 and pPAFAH FP inh 10.
For Cc1[nH]c2ccccc2c1SCc1nnc(SCc2ccc(Cl)cc2)n1C the results were PAFAH2 inh 30*, eLon inh -8, PAFAH1B3 inh 5, PAFAH1B2 FP inh 23, Rin1 Abl inh 3, pPAFAH FP inh 9 and PAFAH2 FP conf 30*.
`N#Cc1cccc(NC(=O)COC(=O)c2cccc(N3C(=O)c4ccccc4C3=O)c2)c1` gave PAFAH2 inh 67*, eLon inh -20, PAFAH1B3 inh -13, PAFAH1B2 FP inh -13, Rin1 Abl inh -1, pPAFAH FP inh 10 and PAFAH2 FP conf 79*.
`CC1CCCC(NC(=O)COC(=O)/C=C/c2ccco2)C1C` (configuration not stated) gave PAFAH2 inh 86*, eLon inh -20, PAFAH1B3 inh 6, PAFAH1B2 FP inh 0, Rin1 Abl inh 1, pPAFAH FP inh 8 and PAFAH2 FP conf 79*.
Screening CC(C)(C)c1ccc(/C=C2\Oc3cc(O)ccc3C2=O)cc1 returned PAFAH2 inh 47*, eLon inh -132, PAFAH1B3 inh 5, PAFAH1B2 FP inh 11, Rin1 Abl inh 1, pPAFAH FP inh 16 and PAFAH2 FP conf 36*.
Screening CCOc1ccccc1C(=O)OCC(=O)NCC1CCCCC1 returned PAFAH2 inh 44*, eLon inh 9, PAFAH1B3 inh 9, PAFAH1B2 FP inh -1, Rin1 Abl inh 2, pPAFAH FP inh 13 and PAFAH2 FP conf 48*.
`O=C(CN1CCCCCC1)Nc1ccc(Oc2ccccc2)cc1` gave PAFAH2 inh 4, eLon inh -6, PAFAH1B3 inh 1, PAFAH1B2 FP inh 1, Rin1 Abl inh 2 and pPAFAH FP inh 7.
For COc1ccc(NS(=O)(=O)c2cc(NC(=O)c3ccc(=O)[nH]n3)ccc2N2CCOCC2)cc1 the results were PAFAH2 inh 6, eLon inh -5, PAFAH1B3 inh 3, PAFAH1B2 FP inh -3, Rin1 Abl inh 3 and pPAFAH FP inh 0.
For O=C(COC(=O)c1cccs1)NCc1ccccc1 the results were PAFAH2 inh 47*, eLon inh 7, PAFAH1B3 inh 10, PAFAH1B2 FP inh 2, Rin1 Abl inh 0, pPAFAH FP inh 6 and PAFAH2 FP conf 34*.
Screening CN1CCN(C(=O)C2Cc3c(-c4cccc(F)c4)ccnc3O2)CC1 (configuration not stated) returned eLon inh -11 and Rin1 Abl inh 1.
`COc1cc(OC)c(NS(=O)(=O)c2cccc(C(=O)OCC(=O)NCC3CCCO3)c2)cc1Cl` (configuration not stated) gave PAFAH2 inh 39*, eLon inh 2, PAFAH1B3 inh -2, PAFAH1B2 FP inh 3, Rin1 Abl inh 1, pPAFAH FP inh 18 and PAFAH2 FP conf 31*.
For S=C(Nc1ccccc1)N1CCOCCOCCN(C(=S)Nc2ccccc2)CCOCCOCC1 the results were PAFAH2 inh -2, eLon inh 1, PAFAH1B3 inh -4, PAFAH1B2 FP inh -4, Rin1 Abl inh 1 and pPAFAH FP inh 5.
CC1CCCCC1NC(=O)COC(=O)/C=C/c1ccc2c(c1)OCO2 (configuration not stated) was read as PAFAH2 inh 79*, eLon inh 8, PAFAH1B3 inh 5, PAFAH1B2 FP inh 6, Rin1 Abl inh 1, pPAFAH FP inh 12 and PAFAH2 FP conf 84*.
`COC(=O)Cc1ccc(OC2(C)CCN(Cc3csc4ccccc34)C2)cc1` (configuration not stated) gave eLon inh -9 and Rin1 Abl inh 1.
For Nc1ccccc1-c1nc2ccccc2c(=O)o1 the results were PAFAH2 inh 30*, eLon inh -11, PAFAH1B3 inh 13, PAFAH1B2 FP inh 6, Rin1 Abl inh -5, pPAFAH FP inh -6 and PAFAH2 FP conf 21.
Screening C/C(CC(=O)Nc1ccc(N(C)C)cc1)=N\NC(=O)C(=O)NCc1ccccc1 returned PAFAH2 inh 46*, eLon inh 3, PAFAH1B3 inh -3, PAFAH1B2 FP inh 10, Rin1 Abl inh 0, pPAFAH FP inh 5 and PAFAH2 FP conf -6.
Screening COc1cc(/C=C2\SC(=O)N(c3ccccc3Cl)C2=O)cc([N+](=O)[O-])c1O returned PAFAH2 inh 36*, eLon inh 3, PAFAH1B3 inh 20, PAFAH1B2 FP inh 14, Rin1 Abl inh 3 and PAFAH2 FP conf 23.
